Test results as given in PubChem BioAssay AID1159580 (chemical genetic matrix, 2015).
Several values for one entry are separate records, joined by “and”; a condition that tells them apart may be missing. Equal values may be shown once. Among all 5,500 compounds or so, about 2,000 (36%) were called active. Roughly 18% stayed inconclusive and do not appear here. No stated cut-off is given here; in the data, active means normalized growth mostly below about 0.91 (no sharp cut-off); inconclusive means no clear call, values can overlap the other calls; inactive means mostly above about 0.92. Some of the results follow.

Assay: chemical genetic growth profiling, strain panel (AID 1159580);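 further: tested at 20 µM; growth read once vehicle control cultures reached saturation at 30 °C; 1 = growth at the plate median or of vehicle wells; lower values mean less growth of the strain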
Details: growth OD

Measured: normalized growth

CC1OC1P(=O)(O)O (stereo unspecified)
inactive: S. cerevisiae deletion strains, locus YKL009W, strain mrt4, hits give low values 0.991 | S. cerevisiae deletion strains, locus YKL068W, hits give low values 0.988 | S. cerevisiae deletion strains, locus YKL085W, strain MDH1 (second series), hits give low values 0.978 | S. cerevisiae deletion strains, locus YKL085W, strain MDH1, hits give low values 0.978 | S. cerevisiae deletion strains, locus YKL160W, strain elf1, hits give low values 0.971 | S. cerevisiae deletion strains, locus YKL190W, strain CNB1, hits give low values 1 | S. cerevisiae deletion strains, locus YKR001C, strain vps1, hits give low values 0.992 | S. cerevisiae deletion strains, locus YKR026C, strain gcn3, hits give low values 1 | S. cerevisiae deletion strains, locus YKR091W, strain srl3, hits give low values 0.988 | S. cerevisiae deletion strains, locus YLL001W, strain dnm1, hits give low values 0.982 | S. cerevisiae deletion strains, locus YLL026W, hits give low values 0.985 | S. cerevisiae deletion strains, locus YLL041C, strain sdh2, hits give low values 0.999 | S. cerevisiae deletion strains, locus YLR027C, strain aat2, hits give low values 0.975 | S. cerevisiae deletion strains, locus YLR039C, strain RIC1, hits give low values 0.991 | S. cerevisiae deletion strains, locus YLR058C, strain SHM2, hits give low values 0.996 | S. cerevisiae deletion strains, locus YLR102C, strain apc9, hits give low values 0.99 | S. cerevisiae deletion strains, locus YLR221C, strain rsa3, hits give low values 0.974 | S. cerevisiae deletion strains, locus YLR258W, strain gsy2, hits give low values 0.979 | S. cerevisiae deletion strains, locus YLR262C, strain YPT6 (second series), hits give low values 0.987 | S. cerevisiae deletion strains, locus YLR262C, strain YPT6, hits give low values 0.956 | S. cerevisiae deletion strains, locus YLR268W, strain sec22, hits give low values 0.986 | S. cerevisiae deletion strains, locus YLR320W, strain mms22, hits give low values 0.958 | S. cerevisiae deletion strains, locus YLR330W, strain CHS5, hits give low values 0.992 | S. cerevisiae deletion strains, locus YLR342W, strain FKS1 (second series), hits give low values 0.963 | S. cerevisiae deletion strains, locus YLR342W, strain FKS1, hits give low values 0.983 | S. cerevisiae deletion strains, locus YLR357W, strain rsc2, hits give low values 0.954 | S. cerevisiae deletion strains, locus YLR370C, strain arc18, hits give low values 0.999 | S. cerevisiae deletion strains, locus YLR371W, strain rom2, hits give low values 0.977 | S. cerevisiae deletion strains, locus YLR384C, strain iki3, hits give low values 0.995 | S. cerevisiae deletion strains, locus YLR418C, strain cdc73, hits give low values 0.963 | S. cerevisiae deletion strains, locus YML016C, strain PPZ1, hits give low values 0.99 | S. cerevisiae deletion strains, locus YML032C, strain rad52, hits give low values 0.997 | S. cerevisiae deletion strains, locus YML120C, strain ndi1, hits give low values 0.998 | S. cerevisiae deletion strains, locus YML124C, strain tub3, hits give low values 0.992 | S. cerevisiae deletion strains, locus YMR058W, strain fet3, hits give low values 0.998 | S. cerevisiae deletion strains, locus YMR078C, strain ctf18, hits give low values 0.982 | S. cerevisiae deletion strains, locus YMR125W, strain sto1, hits give low values 1.01 | S. cerevisiae deletion strains, locus YMR129W, hits give low values 1.01 | S. cerevisiae deletion strains, locus YMR205C, strain PFK2, hits give low values 0.962 | S. cerevisiae deletion strains, locus YMR223W, strain ubp8, hits give low values 0.971 | S. cerevisiae deletion strains, locus YMR231W, strain pep5, hits give low values 0.991 | S. cerevisiae deletion strains, locus YMR263W, strain SAP30, hits give low values 1.01 and 1 | S. cerevisiae deletion strains, locus YMR307W, strain GAS1, hits give low values 0.94 | S. cerevisiae deletion strains, locus YNL067W, strain RPL9B, hits give low values 1.03 | S. cerevisiae deletion strains, locus YNL071W, strain lat1, hits give low values 1 | S. cerevisiae deletion strains, locus YNL128W, strain TEP1, hits give low values 0.986 | S. cerevisiae deletion strains, locus YNL153C, strain GIM3, hits give low values 1.15 | S. cerevisiae deletion strains, locus YNL175C, strain NOP13, hits give low values 0.984 | S. cerevisiae deletion strains, locus YNL197C, strain WHI3, hits give low values 0.988 | S. cerevisiae deletion strains, locus YNL209W, strain ssb2, hits give low values 0.981 | S. cerevisiae deletion strains, locus YNL224C, strain SQS1, hits give low values 0.983 | S. cerevisiae deletion strains, locus YNL233W, strain BNI4, hits give low values 1 | S. cerevisiae deletion strains, locus YNL248C, strain rpa49, hits give low values 1.03 | S. cerevisiae deletion strains, locus YNL250W, strain rad50, hits give low values 0.952 | S. cerevisiae deletion strains, locus YNL271C, strain bni1, hits give low values 0.993 | S. cerevisiae deletion strains, locus YNL298W, strain CLA4, hits give low values 0.994 | S. cerevisiae deletion strains, locus YNL307C, strain MCK1, hits give low values 0.98 | S. cerevisiae deletion strains, locus YNL322C, strain KRE1 (second series), hits give low values 0.967 | S. cerevisiae deletion strains, locus YNL322C, strain KRE1, hits give low values 0.996 and 0.98 | S. cerevisiae deletion strains, locus YNR049C, strain mso1, hits give low values 1 | S. cerevisiae deletion strains, locus YNR052C, strain pop2, hits give low values 0.978 | S. cerevisiae deletion strains, locus YOL006C, strain TOP1, hits give low values 1.02 | S. cerevisiae deletion strains, locus YOL012C, strain htz1 1.02 | S. cerevisiae deletion strains, locus YOL147C, strain pex11, hits give low values 0.98 | S. cerevisiae deletion strains, locus YOR001W, strain rrp6, hits give low values 0.971 | S. cerevisiae deletion strains, locus YOR061W, strain CKA2, hits give low values 0.987 | S. cerevisiae deletion strains, locus YOR069W, strain VPS5, hits give low values 0.992 | S. cerevisiae deletion strains, locus YOR070C, strain gyp1, hits give low values 0.981 | S. cerevisiae deletion strains, locus YOR080W, strain dia2, hits give low values 1 | S. cerevisiae deletion strains, locus YOR083W, strain WHI5 (second series), hits give low values 0.997 | S. cerevisiae deletion strains, locus YOR083W, strain WHI5, hits give low values 0.95 | S. cerevisiae deletion strains, locus YOR106W, strain vam3, hits give low values 0.986 | S. cerevisiae deletion strains, locus YOR136W, strain idh2, hits give low values 0.994 | S. cerevisiae deletion strains, locus YOR144C, strain elg1, hits give low values 0.989 | S. cerevisiae deletion strains, locus YOR184W, strain ser1, hits give low values 0.972 | S. cerevisiae deletion strains, locus YOR265W, strain rbl2, hits give low values 0.977 | S. cerevisiae deletion strains, locus YOR270C, strain vph1, hits give low values 1.07 | S. cerevisiae deletion strains, locus YOR290C, strain snf2, hits give low values 0.992 | S. cerevisiae deletion strains, locus YOR316C, strain cot1, hits give low values 0.993 | S. cerevisiae deletion strains, locus YPL051W, strain arl3, hits give low values 0.977 | S. cerevisiae deletion strains, locus YPL055C, strain LGE1, hits give low values 1.06 | S. cerevisiae deletion strains, locus YPL078C, strain atp4, hits give low values 0.993 | S. cerevisiae deletion strains, locus YPL106C, strain sse1, hits give low values 0.959 | S. cerevisiae deletion strains, locus YPL240C, strain hsp82, hits give low values 0.997 | S. cerevisiae deletion strains, locus YPL241C, strain CIN2, hits give low values 0.996 | S. cerevisiae deletion strains, locus YPR119W, strain clb2, hits give low values 0.99 | S. cerevisiae deletion strains, locus YPR141C, strain kar3, hits give low values 0.985 | S. cerevisiae deletion strains, locus YPR163C, strain tif3, hits give low values 0.979 | S. cerevisiae deletion strains, locus YPR167C, strain met16, hits give low values 0.987 | S. cerevisiae deletion strains, strain wtn01, hits give low values 0.967 | S. cerevisiae strains, strain wild type, hits give low values 1
